Experimental data published in PubChem BioAssay (Tox21).
Results filed as inconclusive are left out. A number with no mark means an inactive call. Activity calls are given as the source filed them. The call rests on the fitted dose curve; in most records, active means well fitted cell-killing curve with a large enough effect in the repeat runs; inconclusive means weak or mixed curves, or effect the other way; inactive means flat fitted curve, though single readings scatter.

Test: qHTS assay to identify small molecule agonists of the TGF-beta/Smad signaling pathway - cell viability counter screen (AID 1346829); further: top concentration of the series differs between compounds; nearly all actives have a fitted effect of over 45% in size
Details: SBE-bla HEK293T viability, CellTiter-Glo luminescence, 5 h; series mostly up to 76.8 µM; activity change, negative = cytotoxicity: at the top concentration
Excerpt: National Center for Advancing Translational Sciences [NCATS]
NIH Chemical Genomics Center [NCGC]
U.S. Environmental Protection Agency [EPA]
National Institutes of Environmental Health Sciences [NIEHS]
National Toxicology Program [NTP]
U.S. Food and Drug Administration [FDA]
Transforming growth factor beta (TGF-beta) superfamily consists of a large number of structurally related dimeric proteins that act as hormones or local mediators in regulating a wide range of biological functions. This superfamily includes TGF-betas themselves, the bone morphogenetic proteins (BMPs) and the activins. These ligands induce oligomerization of serine/threonine receptor kinases and phosphorylate the cytoplasmic signaling molecules of Smad protein family. CellSensor SBE-bla HEK 293T cell line (Life Technologies, Carlsbad, CA), responsive to TGF-beta was used to screen Tox21 10K compound library for identification of agonists/antagonists of the Smad signaling pathway. This cell line contains a beta-lactamase reporter gene under control of the Smad binding element (SBE) stably integrated into HEK 293T cells. Also cytotoxicity of the compounds was tested in parallel by measuring the cell viability using CellTiter-Glo assay system in the same wells.
Tox21 Assay Protocol Summary:
SBE-bla HEK 293T cells were dispensed at 4,000/well in 6 uL of assay medium into black wall/clear-bottom 1536-well plates using a Multidrop Combi (ThermoFisher Scientific, Waltham, MA) dispenser. After the assay plates were incubated at 37 C and 5% CO2 for an overnight, 23 nL of compounds dissolved in DMSO, positive controls or DMSO only was transferred to the assay plate by a Pintool station (Kalypsys, San Diego, CA). The assay plates were incubated at 37 C and 5% CO2 for 5 hr. One uL of LiveBLAzer B/G FRET substrate (Life Technologies) was added using a Flying Reagent Dispenser (FRD, Aurora Discovery, San Diego, CA) and the plates were incubated at room temperature for 2 hr. Fluorescence intensity (405 nm excitation, 460 nm and 530 nm emissions) was measured using an Envision plate reader (PerkinElmer, Shelton, CT). For cytotoxicity read, 4 uL of CellTiter-Glo reagent (Promega Corporation, Madison, WI) was added to each well of the assay plates using FRD. After 30min incubation at room temperature, the luminescence intensity was measured using ViewLux plate reader (PerkinElmer).
On the % scale 0 is the no-effect control and ±100 the full control effect.

| Structure (SMILES) | activity change, negative = cytotoxicity | outcome |
| --- | --- | --- |
| CCCN(CCC)CCc1cccc2c1CC(=O)N2 | -6.47% [at 35.3 µM] |  |
| O=C1CCCN1C1CCCCC1 | -3.85% |  |
| OC[C@]1(O)OC[C@@H](O)[C@H](O)[C@@H]1O |  | inactive |
| C=C[Si](OC(=C)C)(OC(=C)C)OC(=C)C | 3.98% |  |
| COc1ccc(CCN(C)CCCC(C#N)(c2cc(OC)c(OC)c(OC)c2)C(C)C)cc1OC (stereo not given) | -2.88% [at 35.3 µM] |  |
| CC/C=C\CC/C=C/CO | 1.69% |  |
| CC(C)NCCCC1(C(N)=O)c2ccccc2-c2ccccc21 | 2.32% [at 35.3 µM] |  |
| CCC(=O)OC(C)c1ccccc1 (stereo not given) | -6.03% |  |
| O=c1n(CCO)c(=O)n(CCO)c(=O)n1CCO |  | inactive |
| CN(C)CCCNCCCN(C)C | 0.0195% |  |
| CCN1CCC[C@H]1CNC(=O)c1cc(S(N)(=O)=O)ccc1OC | 3.82% [at 35.3 µM] |  |
| O=c1cc(CO)occ1O | -10.3% [at 35.3 µM] |  |
| CCCCOCCOCCOCCCC | 0.788% |  |
| CCO/C([O-])=N/c1c[n+](N2CCOCC2)no1 | 0.914% [at 35.3 µM] |  |
| Nc1nc2c(ncn2COC(CO)CO)c(=O)[nH]1 | 1.61% [at 35.3 µM] |  |
| C1OCOCO1 | 11.4% |  |
| Cc1cnc(NS(=O)(=O)c2ccc(N)cc2)nc1 | 0.898% [at 35.3 µM] |  |
| NS(=O)(=O)c1cc(C(=O)O)cc(N2CCCC2)c1Oc1ccccc1 | 5.55% [at 35.3 µM] |  |
| FC1(F)C(F)(F)C(F)(F)C2(F)C(F)(F)C(F)(F)C(F)(F)C(F)(F)C2(F)C1(F)F (stereo not given) | -6.76% [at 35.3 µM] |  |
| CC(NC(CCc1ccccc1)C(=O)O)C(=O)N1C(=O)N(C)CC1C(=O)O (stereo not given) | 12.6% [at 35.3 µM] |  |

| Structure (SMILES) | activity change, negative = cytotoxicity | outcome |
| --- | --- | --- |
| CC(C)=CCCC(C)CC(=O)O (stereo not given) | 2.98% |  |
| CC(C)(O)C#CC(C)(C)O | -4.95% |  |
| COC(=O)c1c(Cl)c(Cl)c(C(=O)OC)c(Cl)c1Cl | -12.2% |  |
| Nc1ccc(S(=O)(=O)Nc2ccnn2-c2ccccc2)cc1 | 13.7% [at 15.8 µM] |  |
| CCCCC/C=C\CCC=O | -4.1% |  |
| CCCCC(CC)COC(=O)c1ccccc1O (stereo not given) | 7.89% [at 35.3 µM] |  |
| Cc1c(O)cccc1O | 1.88% |  |
| CCCCOCCOCCOCc1cc2c(cc1CCC)OCO2 |  | inactive |
| Cc1cc(O)cc2c1O[C@](C)(CCC[C@H](C)CCC[C@H](C)CCCC(C)C)CC2 | 1.19% [at 35.3 µM] |  |
| CC(C)NCC(O)c1ccc(NS(C)(=O)=O)cc1 (stereo not given) | 11.7% |  |
| COC(C)(C)CCCC(C)CC=O (stereo not given) | 11.3% |  |
| CCSC(=O)N(CC(C)C)CC(C)C | -6.11% |  |
| C[C@H](NC(CCc1ccccc1)C(=O)O)C(=O)N1CCC[C@H]1C(=O)O (stereo not given in full) | -0.507% [at 35.3 µM] |  |
| OC(CCN1CCCCC1)(c1ccccc1)C1CC2C=CC1C2 (stereo not given) | -4.62% [at 35.3 µM] |  |
| CN(C)CCCN1c2ccccc2CCc2ccc(Cl)cc21 |  | inactive |
| OC1CCCCC1c1ccccc1 (stereo not given) | 2.45% |  |
| CC(=O)CC(C)C | 13.4% |  |
| COC(=O)c1ccc(C)cc1C1=NC(C)(C(C)C)C(=O)N1 (stereo not given) | -7.89% |  |
| C[N+](C)(C)CCCCCC[N+](C)(C)C |  | inactive |
| CC(C)(O)C(=O)c1ccccc1 | 1.55% |  |
